Experimental data from PubChem BioAssay (Tox21).
Inconclusive results are not listed. Calls of active or inactive are those of the source. Unless noted, the call rests on the fitted dose curve; in most records, active means well fitted curve in the direction sought with a large enough effect in the repeat runs; inconclusive means weak or mixed curves; inactive means no such curve, though single readings can be large; an effect the other way counts as inactive or inconclusive.

Legend:
[1] = qHTS assay to identify aromatase inhibitors - cell viability counter screen (AID 743084);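 further: cells stimulated with testosterone during compound exposure; nearly all actives have a fitted effect of over 55% in size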
[2] = qHTS assay to identify small molecule that activate the aryl hydrocarbon receptor (AhR) signaling pathway - cell viability counter screen (AID 743086);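 further: HepG2 liver cells carrying the AhR DRE luciferase reporter; series mostly up to about 70 µM; nearly all actives have a fitted effect of over 45% in size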
Procedure, shortened: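 HepG2-AhR-luc (HG2L7.5c1) cells, 4000/well, were preincubated 5 h at 37C, exposed to compound in qHTS format for 24 hr at 37C, then given CellTiter-Fluor for 30 min; viability was read as fluorescence in the reporter wells.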

[3] = biological target: Peroxisome proliferator-activated receptor gamma (Homo sapiens) (UniProt P37231); test: qHTS assay to identify small molecule agonists of the peroxisome proliferator-activated receptor gamma (PPARg) signaling pathway (AID 743094; active means well fitted activation curve with a large enough effect in the signal ratio in the repeat runs, not every such curve was filed as active; the % refers to the signal ratio)
Procedure, shortened: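 Stably transfected HEK293H cells (GeneBLAzer PPARg UAS-bla) were incubated with test substances for 17 h at 37C after a 5 h pre-incubation; beta-lactamase activity was then detected by FRET substrate fluorescence.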

[4] = qHTS assay to identify small molecule antagonists of the peroxisome proliferator-activated receptor gamma (PPARg) signaling pathway - cell viability counter screen (AID 743194); further: nearly all actives have a fitted effect of over 55% in size
Procedure, shortened: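 PPARg-UAS-bla HEK293H cells were plated, rested 5 h at 37 C, then treated with compounds plus rosiglitazone (50 nM final) for 17 h at 37 C; viability was then read by CellTiter-Glo luminescence after 30 min at room temperature.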

[5] = qHTS assay for small molecule agonists of the antioxidant response element (ARE) signaling pathway (AID 743202; active means well fitted activation curve with a large enough effect in the signal ratio in the repeat runs, not every such curve was filed as active; the % refers to the signal ratio)
Procedure, shortened: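 Read-out: LiveBLAzer B/G FRET substrate fluorescence after 2 h at room temperature, following 16 h compound treatment at 37 C of HepG2 cells carrying an ARE-driven beta-lactamase reporter.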

[6] = qHTS assay for small molecule agonists of the antioxidant response element (ARE) signaling pathway - cell viability counter screen (AID 743203; calls by dose curve; further: nearly all actives have a fitted effect of over 55% in size)
Procedure, shortened: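 Cells (ARE-bla HepG2, 2,000/well) receive DMSO-dissolved compounds after a 5 hrs rest. Plates incubate 16 hrs at 37C/5% CO2. CellTiter-Glo luminescence is then recorded after 30 min at room temperature.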

[7] = qHTS assay for small molecule activators of the heat shock response signaling pathway - cell viability counter screen (AID 743209); further: nearly all actives have a fitted effect of over 50% in size
Procedure, shortened: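 Quantitative HTS format, Tox21 10K library. HeLa cells carrying an HSE-driven beta-lactamase reporter were treated 5 h at 37 C, then assessed for viability by CellTiter-Glo luminescence.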

[8] = qHTS assay for small molecule activators of the heat shock response signaling pathway (AID 743210; active means well fitted activation curve with a large enough effect in the signal ratio in the repeat runs, with a control signal flat, not every such curve was filed as active; the % refers to the signal ratio; further: series mostly up to about 63 µM)
Procedure, shortened: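 HSE-bla HeLa cells (beta-lactamase reporter under heat shock response elements) were exposed to compounds for 5 h at 37 C, then loaded with LiveBLAzer B/G FRET substrate for 2.5 h at room temperature before fluorescence reading.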

[9] = qHTS assay to identify small molecule agonists of the peroxisome proliferator-activated receptor delta (PPARd) signaling pathway - cell viability counter screen (AID 743211); further: nearly all actives have a fitted effect of over 55% in size
Procedure, shortened: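 Viability was measured as CellTiter-Glo luminescence (30 min, room temperature) in the same wells as the beta-lactamase readout. GeneBLAzer PPARd UAS-bla HEK293H cells received compound after 5 h plating and were incubated 17 h at 37 C.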

[10] = biological target: Peroxisome proliferator-activated receptor delta (Homo sapiens) (UniProt Q03181); test: qHTS assay to identify small molecule agonists of the peroxisome proliferator-activated receptor delta (PPARd) signaling pathway (AID 743212; calls by dose curve)
Procedure, shortened: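 GeneBLAzer PPARd UAS-bla HEK293H cells (beta-lactamase reporter under UAS control), plated and rested 5 h at 37 C, then exposed to compounds in DMSO at 37 C; LiveBLAzer B/G FRET substrate added, 2 h room temperature, fluorescence read.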

[11] = qHTS assay to identify small molecule antagonists of the peroxisome proliferator-activated receptor delta (PPARd) signaling pathway - cell viability counter screen (AID 743213); further: nearly all actives have a fitted effect of over 50% in size
Procedure, shortened: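 Agonist-stimulated (L165041, 300 nM final) HEK293H PPARd UAS-bla cells are exposed to compounds for 17 h at 37 C, and ATP-based luminescence (CellTiter-Glo) from the same wells reports cytotoxicity.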

[12] = biological target: Peroxisome proliferator-activated receptor delta (Homo sapiens) (UniProt Q03181); test: qHTS assay to identify small molecule antagonists of the peroxisome proliferator-activated receptor delta (PPARd) signaling pathway (AID 743215; active means well fitted inhibition curve with a large enough effect in the signal ratio in the repeat runs, not every such curve was filed as active; the % refers to the signal ratio; further: series mostly up to about 62 µM)
Procedure, shortened: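 Antagonist-mode beta-lactamase reporter screen: HEK293H cells with UAS-bla under PPARd control, stimulated by 300 nM L165041 (final) alongside test compound for 17 h at 37 C, then FRET fluorescence after 2 h substrate incubation.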

[13] = biological target: Bile acid receptor (Homo sapiens) (UniProt Q96RI1); test: qHTS assay to identify small molecule antagonists of the farnesoid-X-receptor (FXR) signaling pathway (AID 743217; active means well fitted inhibition curve with a large enough effect in the signal ratio in the repeat runs, not every such curve was filed as active; the % refers to the signal ratio)
Procedure, shortened: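 Beta-lactamase reporter under UAS control in HEK 293T cells; compound exposure 16 h at 37 °C in the presence of chenodeoxycholic acid (50 uM final); signal from B/G FRET substrate after 2 h at room temperature.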

[14] = qHTS assay to identify small molecule agonists of the farnesoid-X-receptor (FXR) signaling pathway - cell viability counter screen (AID 743218); further: nearly all actives have a fitted effect of over 45% in size
Procedure, shortened: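 In GeneBLAzer FXR-UAS-bla HEK 293T cells, compounds act for 16 h at 37 C. Cell viability is then scored in the reporter wells by CellTiter-Glo, 30 min at RT, luminescence.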

[15] = biological target: Bile acid receptor (Homo sapiens) (UniProt Q96RI1); test: qHTS assay to identify small molecule agonists of the farnesoid-X-receptor (FXR) signaling pathway (AID 743220; active means well fitted activation curve with a large enough effect in the signal ratio in the repeat runs, not every such curve was filed as active; the % refers to the signal ratio)
Procedure, shortened: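 Beta-lactamase reporter under UAS control in GeneBLAzer FXR HEK 293T cells (5000/well) measured with LiveBLAzer FRET substrate after 2 h at room temperature. Compound exposure lasted 16 h at 37C.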

[16] = qHTS assay to identify small molecule antagonists of the farnesoid-X-receptor (FXR) signaling pathway - cell viability counter screen (AID 743221; active means well fitted cell-killing curve with a large enough effect in the repeat runs, not every such curve was filed as active; further: nearly all actives have a fitted effect of over 50% in size)
Procedure, shortened: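 Cytotoxicity counter screen run in the FXR-bla reporter wells: HEK 293T cells exposed to compound with 50 uM (final) chenodeoxycholic acid for 16 h, 37 C, then viability measured by CellTiter-Glo luminescence after 30 min, room temperature.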

[17] = biological target: Vitamin D3 receptor (Homo sapiens) (UniProt P11473); test: qHTS assay to identify small molecule agonists of the vitamin D receptor (VDR) signaling pathway (AID 743222; calls by dose curve)
Procedure, shortened: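 Agonist activity measured in VDR-bla reporter cells. Exposure 16 h, 37C, 5% CO2; detection by B/G FRET substrate, 2 h RT.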

[18] = biological target: Vitamin D3 receptor (Homo sapiens) (UniProt P11473); test: qHTS assay to identify small molecule antagonists of the vitamin D receptor (VDR) signaling pathway (AID 743223; active means well fitted inhibition curve with a large enough effect in the signal ratio in the repeat runs, not every such curve was filed as active; the % refers to the signal ratio)
Procedure, shortened: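 Antagonist mode: compound added to VDR-bla cells alongside agonist 1alpha,25-dihydroxyvitamin D3 (3 nM final), incubation 16 h at 37C. Read-out is LiveBLAzer FRET fluorescence, 2 h at room temperature.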

[19] = biological target: Peroxisome proliferator-activated receptor gamma (Homo sapiens) (UniProt P37231); test: qHTS assay to identify small molecule antagonists of the peroxisome proliferator-activated receptor gamma (PPARg) signaling pathway (AID 743191; calls by dose curve; further: series mostly up to about 63 µM; nearly all actives have a fitted effect of over 30% in size)
Procedure, shortened: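 GeneBLAzer PPARg UAS-bla HEK293H cells carrying a UAS-driven beta-lactamase reporter were plated at 3000 cells/well, preincubated 5 h at 37C, then given compound for 17 h at 37C; LiveBLAzer B/G FRET substrate was read after 1 h at room temperature.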
On the % scale 0 is the no-effect control and ±100 the full control effect.

Vitamin D3 receptor (Homo sapiens), sequence (P11473 whole entry, looked up): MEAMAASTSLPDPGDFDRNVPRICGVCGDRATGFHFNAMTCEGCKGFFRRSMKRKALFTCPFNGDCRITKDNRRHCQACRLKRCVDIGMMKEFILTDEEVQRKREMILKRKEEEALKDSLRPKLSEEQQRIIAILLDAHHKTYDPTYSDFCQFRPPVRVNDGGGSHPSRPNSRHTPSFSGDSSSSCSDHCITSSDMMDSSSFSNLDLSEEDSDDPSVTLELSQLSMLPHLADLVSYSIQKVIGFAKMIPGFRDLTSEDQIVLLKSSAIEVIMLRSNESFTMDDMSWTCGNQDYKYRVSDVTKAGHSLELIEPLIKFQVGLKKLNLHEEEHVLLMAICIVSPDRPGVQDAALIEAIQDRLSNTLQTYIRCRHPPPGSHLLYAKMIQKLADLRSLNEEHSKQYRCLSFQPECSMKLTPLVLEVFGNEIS
Peroxisome proliferator-activated receptor delta (Homo sapiens), sequence (Q03181 whole entry, looked up): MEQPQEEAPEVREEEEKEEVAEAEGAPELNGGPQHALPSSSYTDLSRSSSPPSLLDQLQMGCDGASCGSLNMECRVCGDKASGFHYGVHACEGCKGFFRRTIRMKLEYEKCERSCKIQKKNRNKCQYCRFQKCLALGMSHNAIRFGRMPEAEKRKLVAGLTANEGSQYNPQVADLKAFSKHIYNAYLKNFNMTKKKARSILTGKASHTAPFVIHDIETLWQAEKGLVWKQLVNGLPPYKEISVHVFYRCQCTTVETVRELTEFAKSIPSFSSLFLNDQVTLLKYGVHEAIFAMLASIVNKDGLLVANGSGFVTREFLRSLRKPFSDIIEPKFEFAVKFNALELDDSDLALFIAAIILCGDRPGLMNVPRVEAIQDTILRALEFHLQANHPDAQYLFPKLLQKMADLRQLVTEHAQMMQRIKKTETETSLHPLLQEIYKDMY
Peroxisome proliferator-activated receptor gamma (Homo sapiens), sequence (P37231 whole entry, looked up): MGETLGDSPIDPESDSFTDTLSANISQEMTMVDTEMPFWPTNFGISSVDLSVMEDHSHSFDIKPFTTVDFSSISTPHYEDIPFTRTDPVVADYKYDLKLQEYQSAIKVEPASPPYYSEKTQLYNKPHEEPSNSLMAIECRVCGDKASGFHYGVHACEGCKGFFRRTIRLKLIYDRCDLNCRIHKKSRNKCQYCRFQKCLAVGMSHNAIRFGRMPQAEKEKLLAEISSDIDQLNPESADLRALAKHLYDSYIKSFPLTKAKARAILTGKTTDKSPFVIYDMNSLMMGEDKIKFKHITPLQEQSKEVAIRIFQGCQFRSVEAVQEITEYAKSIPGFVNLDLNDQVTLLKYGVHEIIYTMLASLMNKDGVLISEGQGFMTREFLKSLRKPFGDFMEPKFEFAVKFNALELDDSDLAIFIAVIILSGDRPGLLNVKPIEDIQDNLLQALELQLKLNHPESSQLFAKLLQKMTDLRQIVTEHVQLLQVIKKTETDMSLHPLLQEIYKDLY
Bile acid receptor (Homo sapiens), sequence (Q96RI1 whole entry, looked up): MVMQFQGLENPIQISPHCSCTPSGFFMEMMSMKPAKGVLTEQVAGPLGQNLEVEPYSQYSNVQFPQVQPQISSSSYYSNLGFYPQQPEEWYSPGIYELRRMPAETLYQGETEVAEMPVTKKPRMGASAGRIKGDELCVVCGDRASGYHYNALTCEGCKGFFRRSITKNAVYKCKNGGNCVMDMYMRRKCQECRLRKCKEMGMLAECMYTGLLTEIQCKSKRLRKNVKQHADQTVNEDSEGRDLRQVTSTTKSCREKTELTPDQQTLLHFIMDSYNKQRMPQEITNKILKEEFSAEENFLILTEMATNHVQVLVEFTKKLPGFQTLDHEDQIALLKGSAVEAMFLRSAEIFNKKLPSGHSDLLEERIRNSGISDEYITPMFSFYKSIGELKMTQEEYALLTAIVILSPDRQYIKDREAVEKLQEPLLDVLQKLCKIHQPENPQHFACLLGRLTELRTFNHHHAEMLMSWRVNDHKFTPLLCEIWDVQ

O=C1c2ccccc2C(=O)c2cc(Cl)ccc21
inactive: activity change, negative = cytotoxicity [1] 7.6% [at 8.47 µM] | viability change, negative = cytotoxic [2] 10.5% [at 8.47 µM] | activation [3] 0.384% [at 7.08 µM] | activity change, negative = cytotoxicity [4] 2.72% [at 5.95 µM] | activation [5] -9.26% [at 8.36 µM] | viability change, negative = cytotoxic [6] -3.86% [at 8.36 µM] | activity change, negative = cytotoxicity [7] 2.51% [at 5.95 µM] | activation [8] -0.0238% [at 5.95 µM] | activity change, negative = cytotoxicity [9] -0.0176% [at 5.95 µM] | activation [10] -1.6% [at 5.95 µM] | viability change, negative = cytotoxic [11] 3.97% [at 6.26 µM] | ratio activity, negative = inhibition [12] 5.48% [at 6.26 µM] | activity change, negative = inhibition [13] -1.25% [at 5.95 µM] | viability change, negative = cytotoxic [14] -3.87% [at 5.95 µM] | activation [15] 0.306% [at 5.95 µM] | activity change, negative = cytotoxicity [16] -3.54% [at 5.95 µM] | activation [17] -5.27% [at 6.01 µM] | activity change, negative = inhibition [18] -12.7% [at 6.95 µM]

Cc1ccnc(N)c1
inactive: Potency [1] | Potency [2] | Potency [3] | outcome [19] | outcome [4] | Potency [5] | Potency [7] | outcome [8] | outcome [9] | outcome [10] | outcome [11] | outcome [12] | outcome [13] | outcome [14] | outcome [15] | outcome [16]

Cc1c(N)cccc1Cl
inactive: Potency [1] | Potency [2] | Potency [3] | outcome [4] | outcome [6] | Potency [7] | outcome [8] | outcome [9] | outcome [10] | outcome [11] | outcome [12] | outcome [13] | outcome [14] | outcome [15] | outcome [16] | outcome [18]

COc1ccc2c(c1)c1c3n2CCN(C)C3=NCC1
inactive: Potency [1] | Potency [2] | Potency [3] | outcome [19] | Potency [5] | outcome [6] | Potency [7] | outcome [8] | outcome [9] | outcome [10] | outcome [11] | outcome [14] | outcome [16] | outcome [17] | outcome [18]

CCOC(=O)CC1(C)OCC(C)O1 (stereo not given)
inactive: Potency [1] | Potency [2] | Potency [3] | outcome [4] | Potency [5] | outcome [6] | Potency [7] | outcome [8] | outcome [9] | outcome [10] | outcome [11] | outcome [12] | outcome [16]

N[C@@H](CSCCCO)C(=O)O
inactive: Potency [1] | Potency [2] | Potency [3] | outcome [4] | Potency [5] | outcome [6] | Potency [7] | outcome [8] | outcome [9] | outcome [11] | outcome [12] | outcome [14] | outcome [17] | outcome [18]

CCCC(=O)OC/C=C(\C)CCC=C(C)C
inactive: Potency [1] | Potency [2] | Potency [3] | outcome [4] | Potency [5] | outcome [6] | Potency [7] | outcome [8] | outcome [9] | outcome [10] | outcome [11] | outcome [13] | outcome [14] | outcome [15] | outcome [16] | outcome [17] | outcome [18]

CC(=O)O[Si](C)(OC(C)=O)OC(C)=O
inactive: Potency [1] | Potency [2] | Potency [3] | outcome [19] | outcome [4] | Potency [5] | Potency [7] | outcome [9] | outcome [10] | outcome [12] | outcome [16] | outcome [17] | outcome [18]

CO[Si](CCCn1c(=O)n(CCC[Si](OC)(OC)OC)c(=O)n(CCC[Si](OC)(OC)OC)c1=O)(OC)OC
inactive: Potency [1] | Potency [2] | Potency [3] | outcome [4] | Potency [5] | outcome [6] | Potency [7] | outcome [8] | outcome [9] | outcome [10] | outcome [11] | outcome [12] | outcome [14] | outcome [16] | outcome [17] | outcome [18]

Cc1cc(C)c(C(=O)O)c(C)c1
inactive: Potency [1] | Potency [2] | Potency [3] | outcome [19] | outcome [4] | Potency [5] | Potency [7] | outcome [9] | outcome [11] | outcome [16]

CC1(C)[C@H]2CC[C@](C)(C2)[C@H]1O
inactive: Potency [1] | Potency [2] | Potency [3] | outcome [4] | Potency [5] | outcome [6] | Potency [7] | outcome [8] | outcome [9] | outcome [10] | outcome [11] | outcome [12] | outcome [13] | outcome [15] | outcome [16] | outcome [17] | outcome [18]

ONc1ccccc1
inactive: Potency [1] | Potency [2] | Potency [3] | outcome [19] | outcome [4] | Potency [7] | outcome [9] | outcome [10] | outcome [11] | outcome [12] | outcome [14] | outcome [16] | outcome [17] | outcome [18]

O=C(Cl)c1ccccc1[N+](=O)[O-]
inactive: Potency [1] | Potency [2] | Potency [3] | outcome [19] | outcome [4] | Potency [5] | outcome [6] | Potency [7] | outcome [8] | outcome [9] | outcome [11] | outcome [14] | outcome [16]

Cc1c(Cl)cccc1Cl
inactive: Potency [1] | Potency [2] | Potency [3] | outcome [19] | outcome [4] | Potency [5] | outcome [6] | Potency [7] | outcome [8] | outcome [9] | outcome [14] | outcome [16] | outcome [17] | outcome [18]

OC[C@H]1O[C@@H](O[C@@H]2[C@@H](CO)O[C@](O)(CO)[C@H]2O)[C@H](O)[C@@H](O)[C@H]1O
inactive: Potency [1] | Potency [2] | Potency [3] | outcome [19] | outcome [4] | Potency [5] | outcome [6] | Potency [7] | outcome [8] | outcome [9] | outcome [11] | outcome [14] | outcome [16] | outcome [17]
